IL-1B inflam inh: qHTS for Inhibitors of Inflammasome Signaling: IL-1-beta AlphaLISA Primary Screen | THP-1 LPS/ATP IL-1B secretion, AlphaLISA, 16 h; hits give low values | activity change, % at 57.5 µM | hit rate 4.7% among 360,000 | AID 743279, 2014; in the data active = activity change below about -50%; inconclusive = mostly about -30% to -49%
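THP-1 cells pretreated 1 hr with compounds (up to 57.5 uM final), then stimulated with LPS (250 ng/mL final) plus ATP (1.25 mM final); secreted IL-1B measured by AlphaLISA after 16 hr, decreased signal indicating inhibition.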
TDP1 cell CPT: qHTS for Inhibitors of human tyrosyl-DNA phosphodiesterase 1 (TDP1): qHTS in cells in presence of CPT | chicken DT40 Tdp1-/-;hTDP1 cells + 20 nM CPT, ATP luminescence, 48 h | Potency, µM (top dose mostly 46.2 µM), most hits filed as inhibitors | hit rate 12% among 420,000 | AID 686979, 2013; also: nearly all actives have a fitted effect of over 55% in size
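Chicken DT40 Tdp1-/- cells complemented with human TDP1, 400 cells/well, exposed to compounds plus 20 nM camptothecin for at least 48 h at 37 C; viability read as ATP content by CellTiter-Glo luminescence.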
TDP1 inh: qHTS Assay for Inhibitors of Tyrosyl-DNA Phosphodiesterase (TDP1); Potency, µM (titrated, usually from 130 µM), most hits filed as inhibitors; AID 485290, 2010; recombinant TDP1, AlphaScreen DNA substrate cleavage; hit rate 0.28% among 350,000; Tyrosyl-DNA phosphodiesterase 1 (Homo sapiens), Q9NUW8; also: nearly all actives have a fitted effect of over 40% in size
Target sequence (Q9NUW8 whole entry, looked up): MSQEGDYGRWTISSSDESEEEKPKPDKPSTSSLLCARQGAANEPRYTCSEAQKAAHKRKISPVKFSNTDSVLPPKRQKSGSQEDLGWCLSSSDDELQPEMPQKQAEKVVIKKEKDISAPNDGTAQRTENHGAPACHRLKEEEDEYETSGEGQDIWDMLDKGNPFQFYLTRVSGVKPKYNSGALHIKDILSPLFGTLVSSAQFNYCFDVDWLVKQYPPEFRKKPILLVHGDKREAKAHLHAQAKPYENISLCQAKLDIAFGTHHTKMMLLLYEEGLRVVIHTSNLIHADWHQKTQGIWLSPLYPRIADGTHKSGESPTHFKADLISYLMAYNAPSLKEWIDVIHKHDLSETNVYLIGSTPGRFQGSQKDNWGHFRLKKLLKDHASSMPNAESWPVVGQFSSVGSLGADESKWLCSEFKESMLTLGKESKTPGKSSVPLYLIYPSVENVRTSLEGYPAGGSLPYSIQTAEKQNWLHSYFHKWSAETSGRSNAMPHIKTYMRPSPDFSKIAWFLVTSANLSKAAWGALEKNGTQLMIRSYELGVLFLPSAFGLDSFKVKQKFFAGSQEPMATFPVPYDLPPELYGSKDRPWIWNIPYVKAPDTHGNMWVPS
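Enzyme-compound mixtures sat 15 min at room temperature, followed by a 5 min reaction with 15 nM final substrate and 10 min with AlphaScreen beads. Recombinant human Tdp1 was used at 1 nM final.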
HepG2 tox: qHTS for Inhibitors of TGF-b: Cytotox Counterscreen | HepG2 CAGA-GFP viability, ATP luminescence, 18 h | hit rate 0.76% among 410,000 | Potency, µM (doses to about 46.1 µM), actives largely listed as cytotoxic
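HepG2 CAGA-GFP cells (1000/well, DMEM with 1% FBS) received compound, then TGF-beta at 500 pg/mL final, and were incubated 18 hours at 37 degrees C. Viability was read by CellTiter-Glo luminescence. Media-only wells were set as complete cell-killing and DMSO as no toxicity.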
TDP1 cell noCPT: qHTS for Inhibitors of human tyrosyl-DNA phosphodiesterase 1 (TDP1): qHTS in cells in absence of CPT; DT40 Tdp1-/- hTDP1 cells, no CPT, ATP luminescence, 48 h; Potency, µM (titrated, usually from 46.2 µM), hits mostly inhibitors; hit rate 15% among 420,000; also: nearly all actives have a fitted effect of over 55% in size
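Growth of hTDP1-complemented DT40 Tdp1-knockout cells is measured by ATP luminescence after at least 48 hr compound exposure at 37 °C, with DMSO substituting for the 20 nM CPT used in the parallel screen.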
TGFb SMAD3 inh: qHTS for Inhibitors of TGF-b. HepG2 CAGA-GFP TGF-b/SMAD3 reporter, GFP fluorescence, 18 h; TGF-beta stimulated, 500 pg/mL final. AID 588855, 2011. hit rate 1.2% among 410,000. Potency, µM (doses to about 46.1 µM), actives largely listed as inhibitors; also: nearly all actives have a fitted effect of over 65% in size
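Read-out: total well GFP (ex488/em500-530) summed from mean per-cell fluorescence. Cells: HEPG2 CAGA-GFP, 1% FBS DMEM, 18 h at 37 degrees C with 500 pg/mL final TGF-beta. Unstimulated wells served as the full-inhibition control; stimulated DMSO wells = 0%.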
Hits are given with their value; - = inactive; ? = inconclusive; . = no result shown; [ ] = dose if it differs, or a comment. The list is not random: actives were taken first. Their share in the collection is about 18%. Unless noted, calls follow the shape of the dose curve; as a rule, active = well fitted curve in the direction sought with a large enough effect; inconclusive = small, poorly fitted or top-dose-only effect, or another doubt; inactive = no such curve, though single readings can be large; an effect the other way counts as inactive or inconclusive.

SMILES	IL-1B inflam inh	TDP1 cell CPT	TDP1 inh	HepG2 tox	TDP1 cell noCPT	TGFb SMAD3 inh
C[C@H]1CN([C@@H](C)CO)S(=O)(=O)c2ccc(Br)cc2O[C@H]1CN(C)C(=O)Cc1ccncc1	-	-	.	-	-	-
Cc1cc(C)c(NC(=O)CN(CC(=O)O)CC(=O)O)c(C)c1Br	.	?	.	.	-	.
O=C(NCc1cccc(Cl)c1)c1ccc(CS(=O)Cc2ccc(Cl)cc2)o1 (centres undefined)	-74.0	?	-	-	-	?
O=S(=O)(NCC1CCN(c2ccc(S(=O)(=O)N3CCOCC3)cc2)CC1)c1ccc(F)cc1	-	23.1µM	-	-	20.6µM	-
CCOc1ccc(NC(=O)c2nc(S(=O)(=O)Cc3ccccc3)ncc2Cl)cc1	.	0.32µM	.	11µM	0.4µM	11µM
CCN1CCN(c2nnc(-c3ccc(C)cc3)c3ccccc23)CC1	?	-	.	-	-	-
O=C(NCc1ccccc1Br)c1cccc2c1C(=O)c1ccc(-c3ccc(OC(F)(F)F)cc3)cc1S2(=O)=O	-	8.2µM	-	-	7.3µM	-
C[C@@H]1CN([C@H](C)CO)C(=O)CCCn2nncc2CO[C@H]1CN(C)Cc1cccnc1	-	-	.	-	-	-
COc1ccc(OC)c(NC(=O)CC2SC(=N)N(c3ccccc3)C2=O)c1 (centres undefined)	-	-	-	-	-	-
COc1cccc(/C=C2\SC(=O)N(CCC(=O)N3CCC(C(=O)O)CC3)C2=O)c1	-	-	-	-	-	-
CCN(CC)c1ccc(NC(=O)c2ccc3c(c2)OCO3)c(C)c1	-	?	-	-	?	-
Cc1cccc(NC(=O)CC2SC(=O)N(c3ccccc3)C2=O)c1 (centres undefined)	-	4.61µM	-	-	5.17µM	-
O=C(CCn1nc(-c2ccccc2)c2ccccc2c1=O)N1CCN(c2ccccc2)CC1	?	16µM	-	-	23µM	-
O=C(O)CCc1ccc(-c2cccs2)o1	-	?	16µM	-	-	-
Cc1c(-c2ccc(Cl)cc2)c(=O)oc2c(CN3CCOCC3)c(O)ccc12	.	?	-	-	21µM	?
COc1ccc(C(=O)C2CCN(C(=S)Nc3ccc(F)cc3)CC2)cc1	-63.1	-	-	-	-	?
CN1CCc2c(OCC(=O)NC3CCCCC3)cccc2C1=O	-	-	-	-	-	-
Fc1ccc(-c2noc3ncnc(NCCc4ccccc4)c23)cc1	.	?	-	-	16µM	-
Brc1ccc2[nH]c3c(NCc4ccccn4)ncnc3c2c1	.	?	-	-	?	?
Cc1cccc(CNC(=O)CCCn2nc(C)c3c(C)n(-c4ccccc4)nc3c2=O)c1	-	-	-	-	?	-
CC(=O)O[C@H]1C[C@@]2(C)[C@H](C[C@@H](O)[C@H]3[C@@]4(C)CC[C@@H](O)[C@@H](C)[C@H]4CC[C@@]32C)C1=C(CCC=C(C)C)C(=O)O	.	.	-[21 µM]	.	.	.
O=C(Cc1n[nH]c(=O)c2ccccc12)OCC(=O)c1ccc2c(c1)OCCO2	-	0.92µM	-	-	1.3µM	?
O=C(CCSc1ccc(F)cc1)NNC(=O)c1ccc([N+](=O)[O-])cc1	-	-	-	-	-	-
C[C@@H](O)[C@H]1C(=O)N2C(C(=O)O)=C([C@H]3CCCO3)S[C@H]12	.	-	.	.	-	.
N#Cc1ccc(OCC(O)CN2CCC(C(O)(c3ccccc3)c3ccccc3)CC2)cc1 (centres undefined)	-95	21µM	-	-	?	-
SMILES	IL-1B inflam inh	TDP1 cell CPT	TDP1 inh	HepG2 tox	TDP1 cell noCPT	TGFb SMAD3 inh
C=CC[C@H](CC(=O)N(CCO)Cc1ccccc1)C(=O)N[C@@H](C)COC(=O)[C@@H](CC=C)Cc1ccc(F)cc1	-	16µM	-	-	?	?
O=C1NC(c2ccc3ccccc3c2)Nc2ccccc21 (centres undefined)	-	16.4µM	.	-	6.51µM	-
O=C(c1cc2c(=O)n3ccccc3nc2s1)N1CCN(c2cccc(Cl)c2)CC1	-	?	.	-	?	-
CN(C(=O)CSc1nc(-c2ccccc2)no1)c1ccc(F)cc1	.	?	-	-	?	-
CC(O)(c1cccc(F)c1)c1nc(-c2cccc(C#N)c2)cs1 (centres undefined)	-	?	.	-	?	?
OC[C@@H]1[C@@H](c2ccccc2)C(c2ccc(F)cc2)=NN1c1ccccc1	-	?	-	-	?	10µM
CSc1nc(Nc2ccc(C)cc2C)cc(-c2ccccc2)n1	.	16µM	-	-	16µM	-
COc1ccc(OC)c(/C=C/C(=O)N2C(=O)c3cccc(N)c3C2=O)c1	-121	4.6µM	-	-	5.2µM	?
CCCCCc1nn2cc(-c3ccccc3)nc2s1	.	?	-	-	?	-
Cc1ccc(NC(=O)c2c(C)nn(-c3ccccc3)c2-n2cccc2)c(Cl)c1	.	-	-	-	-	-
O=C1NN=C2CCCCCC12 (centres undefined)	?	-	.	-	?	-
Cn1c(SCCCC(=O)c2ccc(Br)cc2)nnc1-c1ccncc1	-	?	-	-	?	?
CCOC(=O)CCCN(c1[nH]c(C)c(C)c1C#N)S(=O)(=O)c1ccc(C)cc1	-	-	.	-	?	-
Cc1ccsc1C(=O)C1CCCN(Cc2cc(F)ccc2-n2cccn2)C1 (centres undefined)	-	9.2µM	-	-	11.6µM	-
CC(OC(=O)c1cccc(-n2cnnn2)c1)C(=O)Nc1ccc(F)cc1 (centres undefined)	-	?	-	-	-	-
CC(=O)c1sc(NC(=O)C2(F)C(F)(F)C(F)(F)C(F)(F)C(F)(F)C2(F)F)nc1C	-88	4.1µM	-	-	5.8µM	2.8µM
Cc1ccc(-c2csc(NC(=O)C3=NN(c4ccccc4)C(=O)CC3)n2)cc1	-	?	-	-	?	-
CC(=O)c1cccc(NC(=O)Nc2nnc(N3CCCC3)s2)c1	.	?	-	-	?	-
O=C1/C(=C/c2cccs2)SC(=S)N1CCC(=O)N1CCCCC1CCO (centres undefined)	-56.3	?	-	-	?	-
CCC1(C)COC2(OC1)C(=O)Nc1ccccc12 (centres undefined)	-51	-	-	-	-	-

Bioassay records from PubChem BioAssay.
